ALOX12 inhib = inhibitors of human 12-lipoxygenase (ALOX12) | Potency, µM (titrated, usually from 57.1 µM), for inactives: at the highest dose activity change, negative = inhibition, most hits filed as inhibitors | purified 12-hLO, xylenol orange hydroperoxide absorbance | P18054 | 150,000 compounds, 0.12% hits | AID 1452; further: potency means the concentration at half of the fitted maximal effect; nearly all actives have a fitted effect of over 55% in size
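Lipoxygenase turnover measured by absorbance at 573 and 405 nm after Fe-XO development. Human 12hLO 150 nM, arachidonate 40 uM, pH 7.0 Hepes buffer with detergent; 15 min compound preincubation, 30 min reaction.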
IMPase inh = IMPase inhibition in cells; inhibition (IP1 accumulation), % at 46.1 µM; 120,000 tested, under 10 active; CHO-M1 cells, IP1 accumulation, HTRF TR-FRET ratio; P97697; active means well fitted curve in the direction sought with a large enough effect in the signal ratio, not every such curve was filed as active; inconclusive means small, poorly fitted or top-dose-only effect, or a change in a side signal; inactive means no such curve, though single readings can be large or run the other way; the % refers to the signal ratio;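 further: cells stimulated with carbachol in lithium chloride buffer; plate controls were DMSO basal wells for no effect and reference inhibitor wells for full effect; higher means more IMPase inhibition seen as more IP1 and lower FRET ratio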
Target sequence (P97697 whole entry, looked up): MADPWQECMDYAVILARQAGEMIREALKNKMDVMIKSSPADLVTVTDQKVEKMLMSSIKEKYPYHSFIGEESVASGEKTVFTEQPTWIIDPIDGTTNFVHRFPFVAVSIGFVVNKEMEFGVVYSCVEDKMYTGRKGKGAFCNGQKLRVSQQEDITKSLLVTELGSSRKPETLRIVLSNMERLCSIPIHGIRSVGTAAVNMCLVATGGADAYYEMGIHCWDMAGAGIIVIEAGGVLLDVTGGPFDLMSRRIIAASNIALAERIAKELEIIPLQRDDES
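In this qHTS, compounds (final up to 46 uM) act on CHO-M1 cells that are then activated through the M1 receptor with carbachol, in pH 7.4 buffer containing 50 mM LiCl, for 30 min. IP1 accumulation is quantified by the IP-One immunoassay.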
NPSR antagonist = blocks cAMP signaling of the human neuropeptide S receptor. Q6W5P4. CHO-NPSR cells, cAMP TR-FRET, antagonist mode. Potency, µM (titrated, usually from 38.3 µM), for inactives: at the highest dose activity change, negative = inhibition, most hits filed as inhibitors. 220,000 compounds, 1% hits; further: potency means the concentration at half of the fitted maximal effect; nearly all actives have a fitted effect of over 50% in size
ALDH1A1 inh = ALDH1A1 (human) enzyme inhibition; Purified ALDH1A1, NADH fluorescence, propionaldehyde substrate; Potency, µM (top dose mostly 75.3 µM), inactives show at the highest dose activity, negative = inhibition, usual class: inhibitors; 220,000 compounds, 7.3% hits; active means well fitted inhibition curve with a large enough effect, not every such curve was filed as active; inconclusive means small, poorly fitted or top-dose-only effect, or another doubt; inactive means no such curve, though single readings can be large or run the other way;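 further: potency means the concentration at half of the fitted maximal effect; plate controls were no enzyme wells and a reference inhibitor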
IMPase Li inh = cell-permeable IMPase inhibitors with lithium potentiation | CHO-M1 cells, IP1 TR-FRET (IP-One), carbachol + lithium | Potency, µM (top dose mostly 59.4 µM), for inactives: at the highest dose activity, negative = IMPase inhibition, most hits filed as inhibitors | 210,000 compounds, 0.35% hits;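 further: IP1 builds up when IMPase is blocked and the TR-FRET signal falls; potency means the concentration at half of the fitted maximal effect; plate controls were basal vehicle for no effect and high inhibitor control for full effect; nearly all actives have a fitted effect of over 50% in size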
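Lithium-sensitised IP1 accumulation assay; M1-expressing CHO cells treated 30 min at 37C with compound. Competitive antibody detection by time-resolved FRET followed a 10 min room-temperature lysis step.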
HPGD block = blocks human HPGD enzyme activity; P15428; purified HPGD, NADH fluorescence kinetic, PGE2 substrate; Potency, µM, for the others: top-dose activity change, negative = inhibition, actives largely listed as inhibitors; 150,000 compounds, 4.3% hits; active means well fitted inhibition curve with a large enough effect, not every such curve was filed as active; inconclusive means small, poorly fitted or top-dose-only effect, or another doubt; inactive means no such curve, though single readings can be large or run the other way; further: potency means the concentration at half of the fitted maximal effect
Target sequence (P15428 whole entry, looked up): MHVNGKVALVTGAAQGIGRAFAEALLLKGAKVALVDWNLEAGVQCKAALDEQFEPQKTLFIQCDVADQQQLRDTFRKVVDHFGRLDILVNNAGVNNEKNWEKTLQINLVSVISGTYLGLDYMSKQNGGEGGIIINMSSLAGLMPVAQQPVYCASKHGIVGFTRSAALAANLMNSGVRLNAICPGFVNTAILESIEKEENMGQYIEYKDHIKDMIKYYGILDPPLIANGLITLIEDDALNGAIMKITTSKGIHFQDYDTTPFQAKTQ
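20 nM HPGD preincubated 15 min at room temperature with compound in 50 mM Tris-HCl pH 8, 0.01% Tween 20. Started with 1 mM NAD+ and 30 uM prostaglandin E2; NADH fluorescence (360/450 nm) read 5 times over 30-s intervals, last minus first.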
* marks the source's active call; other numbers are inactive results; ? = inconclusive; . = not tested or not shown; [ ] = dose if it differs, or a comment. Rows were chosen to be rich in hits. Some 8.9% of all compounds tested hit in one or more screens of this group. Unless noted, the call rests on the fitted dose curve; in most records, active means well fitted curve in the direction sought with a large enough effect; inconclusive means small, poorly fitted or top-dose-only effect, or another doubt; inactive means no such curve, though single readings can be large; an effect the other way counts as inactive or inconclusive. Unless noted, on the % scale 0 is the no-effect control and ±100 the full control effect.

SMILES	ALOX12 inhib	IMPase inh	NPSR antagonist	ALDH1A1 inh	IMPase Li inh	HPGD block
CCOC(=O)C1CCN(CC(=O)Nc2c(C(=O)OC)[nH]c3ccccc23)CC1	-1%	4	-8%[46.1 µM]	3%	18%[38.3 µM]	-15%
CCOC(=O)Cn1c(=O)oc2cc(S(=O)(=O)Nc3cc(OCC)ccc3OCC)ccc21	-7%	-2	-17%[46.1 µM]	0%	16%[38.3 µM]	-11%
Cc1onc(C(=O)N2CCOCC2)c1[N+](=O)[O-]	.	.	16%	25µM*	1%	.
Cc1ccc2oc(=O)c(/C=C(\O)c3ccccc3)nc2c1	.	.	15%	?	-4%	.
Cc1ccccc1C(=O)c1cccn1CC(=O)N1CCCCCC1	-6%	?	-16%[46.1 µM]	4µM*	.	.
c1ccc(CCNc2nc(-c3ccccn3)cs2)cc1	.	.	-16%	32µM*	13%	.
COc1ccc(-n2ncc(N(C)n3cccc3)c(Cl)c2=O)cc1	-6%	3	-18%[46.1 µM]	2%	.	.
N=c1c2c(ncn1CCCO)Oc1cc(O)ccc1C2c1ccccc1 (centres undefined)	.	.	-16%	.	.	.
COc1cccc(C(=O)NC2CCN(C(=O)N3c4ccccc4Sc4ccccc43)CC2)c1	-5%	-8[1.84 µM]	?	7%	15%[38.3 µM]	-17%
NC(=O)C1CCN(C(=O)c2ccc3c(=O)n(Cc4ccco4)c(SCC(=O)c4ccccc4)nc3c2)CC1	.	.	-56%	14µM*	11%	.
COc1ccc(CCNC(=O)CSc2ccc(-c3ccco3)nn2)cc1	.	.	-3%	3.2µM*	0%	.
Cc1ccc(C)c(N(CC(=O)NCCSCc2ccco2)S(C)(=O)=O)c1	-17%	-22	?	3.5µM*	-4%[38.3 µM]	-14%
O=C1CC(SC(=Nc2ccccc2)Nc2ccccc2)C(=O)N1c1ccc(Cl)c(Cl)c1 (centres undefined)	13%	.	-56%	?	5%	-21%
Nc1nc(CN2CCC(Cc3ccccc3)CC2)nc(Nc2ccccc2)n1	7%	3	-11%[46.1 µM]	7%	47%[38.3 µM]	-7%
CCOC(=O)C1=C(c2ccccc2)O/C(=C(/C#N)C(F)(F)F)S1	-1%	0	7.9µM*	4%	2%[38.3 µM]	-7%
CCN(CC)C(=O)c1cc(-c2ccccc2OC)on1	1%	9	-17%[46.1 µM]	14µM*	-7%[38.3 µM]	?
CC(C)N=c1scc(-c2ccco2)n1/N=C/c1ccc(O)c(O)c1	?	13	24%[46.1 µM]	-4%	8%[38.3 µM]	32µM*
COc1cc(/C=N/NC(=O)c2ccc(CSc3nc4ccccc4[nH]3)cc2)ccc1O	.	.	-23%	?	8%	.
O=C(CN1CCOCC1)N1CCCc2ccccc21	.	.	7%	7.9µM*	10%	.
COc1nc(-c2ccccc2)c2c(c1C#N)CC(C)(C)OC2	-3%	4	-9%[46.1 µM]	?	0%[38.3 µM]	-7%
C=CCn1c(SCC(=O)NC(=O)NCCC)nnc1C1CCCCC1	3%	0	-1%[46.1 µM]	5.6µM*	5%[38.3 µM]	-13%
COc1ccc(Nc2nnc(-c3ccc(C)c(S(=O)(=O)N4CCOCC4)c3)c3ccccc23)cc1	.	-2	.	.	.	.
COC(=O)c1ccc(NS(=O)(=O)c2cc(C)ccc2OC)cc1	-6%	-7	-9%[46.1 µM]	1%	-2%[38.3 µM]	?
CN1CCc2nc(SCC(=O)Nc3cccc(F)c3)c(C#N)c(-c3cccs3)c2C1	-3%	5	?	8.9µM*	25%[38.3 µM]	-25%
CC(=O)Nc1ccc(SCC(=O)c2cc(C)n(CC(F)(F)F)c2C)cc1	3%	17	-8%[46.1 µM]	20µM*	33%[38.3 µM]	-16%
SMILES	ALOX12 inhib	IMPase inh	NPSR antagonist	ALDH1A1 inh	IMPase Li inh	HPGD block
CCN1CCN(Cc2nc3c(c(=O)n(C)c(=O)n3C)n2CCCc2ccccc2)CC1	-1%	-15	-3%[46.1 µM]	13µM*	1%[38.3 µM]	-14%
Cc1cccc2sc(NNC(=O)c3cc(=O)c4ccccc4o3)nc12	.	.	-8%	-2%	6%	.
O=C(c1ccco1)n1nc(-c2ccccc2)nc1SCc1ccccc1	4%	1	-9%[46.1 µM]	1%	23%[38.3 µM]	18µM*
COc1ccc(OCCC(=O)Nc2cc(C)on2)cc1	1%	9	-4%[46.1 µM]	22µM*	5%[38.3 µM]	-4%
CCOc1cccc(-c2nnc(SCC(=O)Nc3cccc(OC)c3)n2N)c1	-3%	6	-7%[46.1 µM]	4%	.	.
COCCCNC(=O)CN(c1cccc(Cl)c1C)S(C)(=O)=O	2%	-4	?	-5%	-2%	-17%
